FLuc counter = inhibits or activates purified firefly luciferase, miR-21 counter-screen. P08659. purified FLuc, Km substrates, luminescence inhibition. Potency, µM (series often up to 57.5 µM), hits mostly inhibitors. 360,000 tested, 6.9% active. AID 588342; further: nearly all actives have a fitted effect of over 55% in size
Target sequence (P08659 whole entry, looked up): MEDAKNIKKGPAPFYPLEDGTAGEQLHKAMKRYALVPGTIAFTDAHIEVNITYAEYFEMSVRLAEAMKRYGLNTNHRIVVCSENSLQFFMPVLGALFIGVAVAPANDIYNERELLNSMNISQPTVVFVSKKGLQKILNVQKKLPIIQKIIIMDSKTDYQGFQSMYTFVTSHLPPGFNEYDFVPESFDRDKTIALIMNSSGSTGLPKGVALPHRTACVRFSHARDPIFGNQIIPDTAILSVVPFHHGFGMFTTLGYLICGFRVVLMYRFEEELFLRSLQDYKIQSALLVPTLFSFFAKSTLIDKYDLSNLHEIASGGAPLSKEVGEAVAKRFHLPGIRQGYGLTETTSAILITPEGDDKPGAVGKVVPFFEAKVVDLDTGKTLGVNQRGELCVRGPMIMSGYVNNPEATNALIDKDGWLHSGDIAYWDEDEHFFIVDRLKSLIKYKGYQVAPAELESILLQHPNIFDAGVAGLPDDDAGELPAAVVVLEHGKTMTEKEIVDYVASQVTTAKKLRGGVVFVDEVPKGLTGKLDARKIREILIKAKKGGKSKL
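Purified P. pyralis luciferase (10nM final) with 10uM D-luciferin and 10uM ATP (Km levels) in 50mM Tris acetate pH 7.5, 10mM Mg acetate, 0.01% Tween-20, 0.05% BSA; qHTS 6-point titration, ~60 µM downward; luminescence read.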
ELG1 genotoxic = induces genotoxicity in HEK293T cells with luciferase-tagged ELG1. HEK293T ELG1-luciferase reporter, luminescence, 16 h. Potency, µM (titrated, usually from 46 µM), most hits filed as activators. 330,000 tested, 1.3% active. AID 504466; further: nearly all actives have a fitted effect of over 60% in size
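DMSO vehicle served as control against compound-treated ELG1-luciferase HEK293T cells; exposure lasted 16 hr at 37 °C and 5% CO2, followed by ONE-Glo luminescence detection after 30 min.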
Rab9 prom act = activates the Rab9 promoter. 320,000 tested, 2.8% active. Potency, µM (doses to about 9.22 µM), hits mostly activators. Huh7 Rab9 promoter-luciferase reporter, luminescence, 24 h; further: nearly all actives have a fitted effect of over 60% in size
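Steps: seed 1500 Huh7 Rab9-luc cells per well, rest 2 h at 37 °C; add compound in DMSO; incubate 24 h; add luciferase reagent, 10 min ambient; read luminescence.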
ELG1 DNA repair = ELG1-dependent DNA repair inhibition. HEK293T ELG1-luciferase reporter, luminescence, 16 h; DNA damage induced by 5-fluorouridine. Potency, µM (titrated, usually from 46.1 µM), usual class: inhibitors. 330,000 tested, 2.3% active. AID 504467; further: nearly all actives have a fitted effect of over 55% in size
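Overnight (16 hr) co-exposure of 2,000 cells/well to 5-fluorouridine and compound at 37 °C preceded detection. Luciferase was quantified via ONE-Glo luminescence; loss of signal denotes inhibition.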
SMN2 splice up = SMN2 splice variant enhancement. HEK293 SMN2-luciferase splicing reporter, luminescence, 30-36 h. Potency, µM (titrated, usually from 46.1 µM), usual class: activators. 210,000 tested, 2.8% active; further: nearly all actives have a fitted effect of over 55% in size
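HEK293 cells carry an SMN2 […]–luciferase reporter in which exon 7 inclusion puts luciferase in frame. Cells were plated 10-12 h before compound addition, then incubated 30-36 h at 37C. ONE-Glo luminescence was read; sodium butyrate at 4.5 mM final served as control.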
NPC1 promoter act = activates the NPC1 promoter. Huh7 NPC1 promoter luciferase reporter, 24 h. Potency, µM (top dose mostly 9.22 µM), hits mostly activators. 320,000 tested, 2.4% active. AID 485313; further: nearly all actives have a fitted effect of over 60% in size
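Huh7 cells stably carrying NPC1 promoter–luciferase, plated in Opti-MEM with 10% FBS for 2 h, were exposed to compound in DMSO for 24 h at 37 °C; luciferase reagent was added for 10 min and luminescence read.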
A number is an active result; - = inactive; ? = inconclusive; . = no result shown; [ ] = dose if it differs, or a comment. The list is not random: actives were taken first. Their share in the collection is about 9.4%. The call rests on the fitted dose curve; in most records, active means well fitted curve in the direction sought with a large enough effect; inconclusive means small, poorly fitted or top-dose-only effect, or another doubt; inactive means no such curve, though single readings can be large; an effect the other way counts as inactive or inconclusive.

SMILES	FLuc counter	ELG1 genotoxic	Rab9 prom act	ELG1 DNA repair	SMN2 splice up	NPC1 promoter act
COc1ccc(NC(=O)CSc2nc3c(oc4ccccc43)c(=O)n2Cc2ccco2)cc1Cl	-	.	.	.	-	.
C(=N\N=C\c1cccs1)/c1cccs1	2.1µM	-	2µM	?	?	?
O=C(Nc1cccnc1)c1ccccc1Oc1ccccc1	-[2.3 µM]	-	-	-	-	-
Cn1cc(C(=O)c2ccccc2)cc1-c1nc2ccccc2n1C	-	-	-	-	-	-
O=C(Cc1ccccc1)Nc1nc2ccccc2s1	27µM	-	-	?	?	-
CC(C)(C)c1cc(C(C)(C)C)c2oc(=O)c(-c3nc4ccccc4[nH]3)cc2c1	-	.	.	.	.	.
Cc1ccccc1Nc1c(-c2cccnc2)nc2ccc(Br)cn12	-	-	-	-	-	-
COc1ccc(OCC(=O)NC(=S)NNC(=O)COc2ccc(Br)cc2Cl)cc1	?	-	-	-	-	-
Cn1c(=O)c2c(nc(CN3CCN(Cc4ccccc4)CC3)n2Cc2ccc(Cl)cc2)n(C)c1=O	-	-	-	20.6µM	-	-
On1c(-c2ccccc2)nc2ccccc21	?	-	-	-	.	-
O=C(N/N=C/c1ccc(N2CCOCC2)cc1)c1ccccc1OCCOc1ccccc1	-	-	-	16.4µM	-	-
CC(C)c1nc2cc3ccccc3cc2[nH]1	19µM	-	-	-	-	-
Cc1ccccc1/C(N)=N/OC(=O)c1cccs1	6.75µM	?	-	?	-[1.84 µM]	-
Cc1nonc1OCCN1CCN(c2ccc([N+](=O)[O-])cc2)CC1	-	-	-	20.6µM	.	-
CCOc1ccccc1NC(=O)COC(=O)C12CC3CC(CC(O)(C3)C1)C2	11µM	-	-	-	.	-
CCc1ccc2occ(CC(=O)NCc3ccccc3)c2c1	?	.	.	.	-	.
COc1ccc(C(=O)N2CCC[C@@]3(CCN(Cc4nccs4)C3)C2)cc1	.	.	.	.	-	.
Cc1cccc(-c2nc3ccccc3n3c(-c4ccccc4)c4c(=O)n(C)c(=O)n(C)c4c23)c1	-	.	.	.	-	.
CCCc1cc(N2CCN(c3cc(Cl)ccc3C)CC2)n2cnnc2n1	-	.	.	.	-	.
O=C(COc1ccc(CO)cc1Cl)Nc1ccc(F)cc1	0.85µM	0.37µM	1.1µM	?	-	2µM
O=C(NCc1ccccn1)C(=O)Nc1ccccc1	?	?	?	?	17.8µM	?
CN(C)c1cccc(-c2nnc(SCCCC#N)o2)c1	6.7µM	?	2.2µM	?	11µM	3.2µM
O=C(CN1Cc2ccccc2C1=O)Nc1cc(F)ccc1F	-	.	.	.	.	.
Cn1c(=O)n(CCOc2ccccc2Cl)c2ccccc21	24µM	?	4.5µM	?	?	?
COc1cccc(C(=O)Oc2ccc3ccc(O)cc3c2)c1	6.01µM	-	-	-	.	-
SMILES	FLuc counter	ELG1 genotoxic	Rab9 prom act	ELG1 DNA repair	SMN2 splice up	NPC1 promoter act
Cc1cc(C(=O)COC(=O)c2ccc(Br)o2)c(C)n1C	8.49µM	?	-	?	-	-
Cc1ccn2cc(-c3cccc(NS(C)(=O)=O)c3)nc2c1	6.7µM	?	2.5µM	?	.	3.2µM
Oc1cc(O)cc(/C=C/c2ccc(O)c(O)c2)c1	9.53µM	5.17µM	-	?	31.6µM	?
CN(C)/C=C/C(=O)c1ccc(Cl)cc1Cl	-	-	-	-	-	-
Cc1ccc2c(c1)c1ncnc(N3CCC4(CC3)OCCO4)c1n2C	11µM	-	-	?	?	-
O=C1Oc2ccccc2C(=O)/C1=C\N1C(=O)N/C(=C\c2ccccc2O)C1=O	.	.	.	.	-[9.22 µM]	.
CCCCCc1ccc(-c2cn(Cc3ccc(C)cc3)nn2)cc1	?	-	3.55µM	-	.	?
O=C(OCC(=O)c1ccc(Cl)s1)c1ccc(CO)cc1	21µM	-	-	-	.	-
C=C(C(=O)c1ccccc1)C(CC(=O)c1ccccc1)c1ccccc1 (centres undefined)	-	-	-	13µM	-	-
COc1ccc(CCNC(=O)Cc2c(C)c3ccc(O)c(C)c3oc2=O)cc1OC	-	.	.	.	-	.
CCCCCCCCCCCCCCC[C@H](O)[C@@H](N)CO	.	.	.	.	-	.
CCOc1ccc(NC(=O)CN(C)C(=O)c2cn(-c3ccc(F)cc3)nc2-c2cccc(OC)c2)cc1OCC	-	-	-	9.2µM	.	-
Cc1ccc(N2NC(=O)/C(=C/c3ccc(-c4ccc(Cl)c(C(=O)O)c4)o3)C2=O)cc1C	16.9µM	-	-	-	.	-
COc1ccc(C(c2c(C)[nH]n(-c3ccccc3)c2=O)c2c(C)[nH]n(-c3ccccc3)c2=O)cc1OC	19µM	-	-	?	-	-
Cc1cc(Cl)c2oc(C(=O)N(C)C3CCOC3)c(C)c2c1 (centres undefined)	21.3µM	?	3.98µM	?	.	?
O=[N+]([O-])c1ccc(C[n+]2cccc3ccc4cccnc4c32)cc1	-	-	-	7.3µM	.	-
COc1ccc2c(c1)CC/C(=C\Nc1ccc3c(c1)OCO3)C2=O	1.2µM	-	2.5µM	?	35µM	3.5µM
COC(=O)c1c(NC(=O)c2ccc(C(C)(C)C)cc2)sc2c1CCC(C)C2 (centres undefined)	-	.	.	.	-	.
CN(C)c1ccc(CN(Cc2ccco2)C(=O)COc2ccc(F)cc2)cc1	-	.	.	.	-	.
COc1ccc(-c2cc(C(=O)N3CCCCCC3)c3ccccc3n2)cc1	6.75µM	-	-	-	.	-
CCC1CCCCN1S(=O)(=O)c1ccc(NC(=O)c2snnc2C)cc1 (centres undefined)	-	-	-	?	.	-
COC(=O)c1sccc1NC(=O)c1ccc(C(C)C)cc1	11µM	-	3.5µM	?	.	-
Cc1ccc(-c2cc(C(=O)NCC(c3ccccc3)N(C)C)c3ccccc3n2)o1 (centres undefined)	.	-	.	-	.	.
CC(=O)C(C)n1c(CN(C)Cc2ccccc2)nc2c1c(=O)n(C)c(=O)n2C (centres undefined)	-	-	-	-	.	-
O=C(O)c1cccc(NC(=S)NC(=O)c2ccc(-c3ccc(Cl)cc3)o2)c1	15µM	-	?	?	-	-
C=CCC(=O)N1CCCC(CNC(=O)c2ccc(-c3ccccc3)cc2)C1 (centres undefined)	24µM	-	-	-	.	-
CCCC(=O)Nc1nc(-c2ccc(OC)cc2)cs1	?	?	?	?	?	-
Cc1cccc2nc(-c3cccc(NC(=O)c4ccc(Cl)cc4)c3)cn12	6µM	-	-	?	-	-
Brc1cccc(-c2nnc(-c3ccccc3)o2)c1	3.01µM	3.26µM	1.41µM	?	17.8µM	2µM
COc1ccc(S(=O)(=O)Nc2ccccc2C(F)(F)F)cc1	-	-	-	-	-	-

Screening results as filed in PubChem BioAssay.
